{"source": "PubChem BioAssay (NCATS)", "note": "Calls of active or inactive are those of the source. Calls come from the whole dose curve; as a rule, active = well fitted activation curve with a large enough effect; inconclusive = small, poorly fitted or top-dose-only effect; inactive = flat fitted curve, though single readings scatter."}
{"test": "Confirmation and Secondary Assay for Modulators of Hemoglobin Beta Chain Splicing at IVS2 705 locus (AID 930)", "details": "HeLa EGFP-705 splicing reporter, GFP fluorescence, 48 h; series mostly up to 46.1 µM", "text": "NIH Chemical Genomics Center [NCGC] NIH Molecular Libraries Screening Centers Network [MLSCN] MLSCN Grant: 1 X01 MH080684-01 PI Name: Dr. Ryszard Kole NCGC Assay Overview: Modulation of Alternative Splicing as Therapy Abnormal splicing is associated with a number of diseases, including cancer and genetic diseases such as cystic fibrosis, muscular dystrophy and beta-thalassemia. Alteration of disease associated splicing patterns provides a promising target for treatment. […] Mutations in the second intron of the b-globin gene at positions 654 or 705 are clinically relevant and cause mis-splicing which results in an out of frame gene product. […] EGFP-705 HeLa Cells as screen system. HeLa cell lines were stably transfected with a construct in which the EGFP (enhanced green fluorescent protein) cDNA was interrupted by the second intron of the beta-globin gene (IVS2-705). The ISV2 intron contains mutations which cause mis-splicing of EGFP and premature termination of EGFP which results in a nonfluorescent protein product. […] Expression of the transgene was driven by the CMV promoter. We concluded that a low molecular weight compound, which restored correct splicing of intron 2 would also generate functional EGFP protein, resulting in a fluorescent signal. Thus, the HeLa cells that express the EGFP-705 construct can be used for validation of splice site specificity of compounds identified in primary screening of the ISV2 654 construct.\nNCGC Assay Protocol Summary: Confirmatory Screening. Freshly thawed HeLa EGFP-705 cells were seeded in 5 ul of optimem media (Invitrogen) containing 2 % fetal calf serum (Hyclone) and 1x penicillin/streptomycin (Invitrogen) at a concentration of 500 cells per well in 1536-well plates. Cells were incubated overnight at 37C in 5% CO2. The next day, cells were treated with DMSO, 500 nM antisense ISV2 654 PNA control oligo, or library compound and allowed to grow at 37C in 5% CO2 for 2 days. The PNA oligo blocked the mutation site in the intron and allowed proper (wild type) splicing to occur, resulting in full length EGFP expression and also allowed for optimization of the assay parameters. Plates were read in the Acumen Explorer (TTP Labtech) using 488 nm laser excitation and 500-520 nm emission PMT filter in a 1 x 8 uM capture mode. Fluorescnet objects ranging in size from 5 to 250 uM were measured and the total peak GFP intensity for each well was used for data analysis. Keywords: Thalassemia, beta-thalassemia, beta-globin, EGFP, ISV2 654, ISV2 705, SSO, PNA, antisense, splicing, MLSMR, MLSCN, NIH Roadmap, qHTS, NCGC"}
{"smiles": "Cc1cc(C)cc(OCC2CNC(=O)O2)c1", "note": "(stereo not given)", "outcome": "inactive"}
{"smiles": "CNCCc1ccccn1", "outcome": "inactive"}
{"smiles": "CCOC(=O)c1ccc(N)cc1", "outcome": "inactive"}
{"smiles": "COc1cc(N)c(Cl)cc1C(=O)NC1CCN(Cc2ccccc2)CC1", "outcome": "inactive"}
{"smiles": "CC(=O)Nc1ccc(S(=O)(=O)Nc2ccc([N+](=O)[O-])cc2)cc1", "outcome": "inactive"}
{"smiles": "O=C1C(=O)c2ccccc2C(O)=C1C1CCC(c2ccc(Cl)cc2)CC1", "note": "(stereo not given)", "outcome": "inactive"}
{"smiles": "CCN1CCCC(OC(=O)C(c2ccccc2)c2ccccc2)C1", "note": "(stereo not given)", "outcome": "inactive"}
{"smiles": "CCN(CC)CCNC(=O)COc1ccc(OC)cc1", "outcome": "inactive"}
{"smiles": "CCCCCCCCNC(C)C(O)c1ccc(SC(C)C)cc1", "note": "(stereo not given)", "outcome": "inactive"}
{"smiles": "CCC(Cc1c(I)cc(I)c(N)c1I)C(=O)O", "note": "(stereo not given)", "outcome": "inactive"}
{"smiles": "CN1CCC(OC(c2ccccc2)c2ccccc2)CC1", "outcome": "inactive"}
{"smiles": "OCCOCCN1CCN(C2=Nc3ccccc3Sc3ccccc32)CC1", "outcome": "inactive"}
{"smiles": "Nc1ccc(S(=O)(=O)Nc2cnc3ccccc3n2)cc1", "outcome": "inactive"}
{"smiles": "CCN(CC)CCOC(=O)C(Cc1cccc2ccccc12)CC1CCCO1", "note": "(stereo not given)", "outcome": "inactive"}
{"smiles": "COc1cc(C(=O)NCc2ccc(OCCN(C)C)cc2)cc(OC)c1OC", "outcome": "inactive"}
{"smiles": "Oc1ccc(Cl)cc1Cc1cc(Cl)ccc1O", "outcome": "inactive"}
{"smiles": "c1ccc(CC2=NCCN2)cc1", "outcome": "inactive"}
{"smiles": "O=C1C(O)=C(O)C(=O)C(O)=C1O", "outcome": "inactive"}
{"smiles": "CCOC(=O)[C@H](CCc1ccccc1)N[C@@H](C)C(=O)N1[C@H](C(=O)O)C[C@H]2CCCC[C@@H]21", "outcome": "inactive"}
{"smiles": "CC(=O)NCCCCCC(=O)O", "outcome": "inactive"}
{"smiles": "COc1ccc(-c2cc(C(F)F)nn2-c2ccc(S(N)(=O)=O)cc2)cc1F", "outcome": "inactive"}
{"smiles": "CCCCCN=C(N)N/N=C/c1c[nH]c2ccc(OC)cc12", "outcome": "inactive"}
{"smiles": "C[N+]12CCC(CC1)C(OC(=O)C(O)(c1ccccc1)c1ccccc1)C2", "note": "(stereo not given)", "outcome": "inactive"}
{"smiles": "COC(=O)C(c1ccccc1Cl)N1CCc2sccc2C1", "note": "(stereo not given)", "outcome": "inactive"}
{"smiles": "NC(=O)c1ccccc1O", "outcome": "inactive"}
{"smiles": "O=C1C(CCS(=O)c2ccccc2)C(=O)N(c2ccccc2)N1c1ccccc1", "note": "(stereo not given)", "outcome": "inactive"}
{"smiles": "Oc1c(Cl)cc(Cl)c(Cl)c1Cc1c(O)c(Cl)cc(Cl)c1Cl", "outcome": "inactive"}
{"smiles": "O=C(CCCN1CC=C(n2c(=O)[nH]c3ccccc32)CC1)c1ccc(F)cc1", "outcome": "inactive"}
{"smiles": "O=C(O)P(=O)(O)O", "outcome": "inactive"}
{"smiles": "CC(C(=O)O)c1cccc(Oc2ccccc2)c1", "note": "(stereo not given)", "outcome": "inactive"}
{"smiles": "CCN(CC)CCNC(=O)c1cc(Br)c(N)cc1OC", "outcome": "inactive"}
{"smiles": "Nc1ccc(C(=O)NCC(=O)O)cc1", "outcome": "inactive"}
{"smiles": "CCN(CC)CCOc1ccc2c(c1)C(=O)c1cc(OCCN(CC)CC)ccc1-2", "outcome": "inactive"}
{"smiles": "CCCCC(CC)CN1CN(CC(CC)CCCC)CC(C)(N)C1", "note": "(stereo not given)", "outcome": "inactive"}
{"smiles": "CCCc1ncc(C[n+]2ccccc2C)c(N)n1", "outcome": "inactive"}
{"smiles": "CC(C)NCC(O)c1ccc2ccccc2c1", "note": "(stereo not given)", "outcome": "inactive"}
{"smiles": "COc1ccc(C(=O)c2ccccc2O)c(O)c1", "outcome": "inactive"}
{"smiles": "Cc1cc(-c2ccccc2)nnc1NCCN1CCOCC1", "outcome": "inactive"}
{"smiles": "CCOc1ccc(NC(C)=O)cc1", "outcome": "inactive"}
{"smiles": "Cc1ccccc1OCC(O)CO", "note": "(stereo not given)", "outcome": "inactive"}
